# Active and inactive are the calls of the source.
# Tests used:
# [1] = test system: PRMT1 (protein arginine N-methyltransferase 1); assay: small molecules binding arginine methyltransferase PRMT1 – biochemical, small-molecule microarray, 635 nm fluorescence, primary screen (AID 1088); details: higher = more signal;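 further: binding of Prmt1 protein to compounds spotted on small-molecule microarray slides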
# [2] = growth effects on S. cerevisiae YJM789 – YJM789 clinical isolate, OD600, 24 h, basal, primary screen (AID 1089); details: higher = more signal, called active from +8 up or from −8 down;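 further: growth of clinical yeast isolate S. cerevisiae YJM 789 seeded 1000 cells per well; test concentration not given here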
# [3] = S. pombe growth modifiers, basal conditions – strain 972, OD600, 24 h, no modulator, primary screen (AID 1090);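 further: basal condition with compound alone and no growth modifier present; test concentration not given here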; details: S. pombe 972 growth, higher = more signal, called active from +8 up or from −8 down
# [4] = budding yeast growth modifiers under rapamycin – strain BY4716, OD600, 96 h, primary screen (AID 1091); further: test concentration not given here; details: S. cerevisiae BY4716 + rapamycin, higher = more signal, called active from +8 up or from −8 down
# [5] = target: Torsin-1A-interacting protein 2 (Homo sapiens) (UniProt Q8NFQ8); assay: small molecules binding lysate-expressed LULL1 – cell lysate, human LULL1 lysate, 635/667 nm fluorescence, primary screen (AID 1092); details: small-molecule microarray, hLULL1 lysate binding, 635 nm fluorescence; higher = more signal;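 further: probe is lysate of COS7 cells overexpressing human LULL1; score merges per-feature 667 nm fluorescence with signal-to-noise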
# [6] = optical density change of DRC41 E. coli – strain DRC41, OD650, 24 h, E. coli filamentation project, primary screen (AID 1093);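 further: MC1000 strain lacking acrAB efflux and sulA so SOS filamentation is blocked; test concentration not given here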; details: E. coli DRC41 growth, higher = more signal, called active from +8 up or from −8 down
# [7] = probe aLefty2 binding to arrayed compounds – biochemical, biotinylated probe, 635/667 nm fluorescence, primary screen (AID 1094); details: small-molecule microarray, higher = more signal;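 further: score merges spot fluorescence near 667 nm with spot signal-to-noise ratio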
# [8] = test system: Noggin (protein binding on small-molecule microarray); assay: small molecules binding Noggin protein – biochemical, 635/667 nm fluorescence, primary screen (AID 1095); details: 635 nm fluorescence, higher = more signal;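 further: score merges 667 nm feature fluorescence with signal to noise over triplicate slides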
# [9] = target: Neurogenic locus notch homolog protein 3 (Homo sapiens) (UniProt Q9UM47); assay: small molecules binding NOTCH3 protein – biochemical, 635/667 nm fluorescence, primary screen (AID 1096); details: small-molecule microarray, 635 nm fluorescence, higher = more signal
# [10] = probe aEGFR binding to arrayed compounds – biochemical, biotinylated probe, 635/667 nm fluorescence, primary screen (AID 1097); details: small-molecule microarray, higher = more signal;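 further: probe is a biotinylated anti-EGFR antibody binding compounds printed on slides; score combines fluorescence near 667 nm and signal to noise of each spot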
# Neurogenic locus notch homolog protein 3 (Homo sapiens), sequence (Q9UM47 whole entry, looked up): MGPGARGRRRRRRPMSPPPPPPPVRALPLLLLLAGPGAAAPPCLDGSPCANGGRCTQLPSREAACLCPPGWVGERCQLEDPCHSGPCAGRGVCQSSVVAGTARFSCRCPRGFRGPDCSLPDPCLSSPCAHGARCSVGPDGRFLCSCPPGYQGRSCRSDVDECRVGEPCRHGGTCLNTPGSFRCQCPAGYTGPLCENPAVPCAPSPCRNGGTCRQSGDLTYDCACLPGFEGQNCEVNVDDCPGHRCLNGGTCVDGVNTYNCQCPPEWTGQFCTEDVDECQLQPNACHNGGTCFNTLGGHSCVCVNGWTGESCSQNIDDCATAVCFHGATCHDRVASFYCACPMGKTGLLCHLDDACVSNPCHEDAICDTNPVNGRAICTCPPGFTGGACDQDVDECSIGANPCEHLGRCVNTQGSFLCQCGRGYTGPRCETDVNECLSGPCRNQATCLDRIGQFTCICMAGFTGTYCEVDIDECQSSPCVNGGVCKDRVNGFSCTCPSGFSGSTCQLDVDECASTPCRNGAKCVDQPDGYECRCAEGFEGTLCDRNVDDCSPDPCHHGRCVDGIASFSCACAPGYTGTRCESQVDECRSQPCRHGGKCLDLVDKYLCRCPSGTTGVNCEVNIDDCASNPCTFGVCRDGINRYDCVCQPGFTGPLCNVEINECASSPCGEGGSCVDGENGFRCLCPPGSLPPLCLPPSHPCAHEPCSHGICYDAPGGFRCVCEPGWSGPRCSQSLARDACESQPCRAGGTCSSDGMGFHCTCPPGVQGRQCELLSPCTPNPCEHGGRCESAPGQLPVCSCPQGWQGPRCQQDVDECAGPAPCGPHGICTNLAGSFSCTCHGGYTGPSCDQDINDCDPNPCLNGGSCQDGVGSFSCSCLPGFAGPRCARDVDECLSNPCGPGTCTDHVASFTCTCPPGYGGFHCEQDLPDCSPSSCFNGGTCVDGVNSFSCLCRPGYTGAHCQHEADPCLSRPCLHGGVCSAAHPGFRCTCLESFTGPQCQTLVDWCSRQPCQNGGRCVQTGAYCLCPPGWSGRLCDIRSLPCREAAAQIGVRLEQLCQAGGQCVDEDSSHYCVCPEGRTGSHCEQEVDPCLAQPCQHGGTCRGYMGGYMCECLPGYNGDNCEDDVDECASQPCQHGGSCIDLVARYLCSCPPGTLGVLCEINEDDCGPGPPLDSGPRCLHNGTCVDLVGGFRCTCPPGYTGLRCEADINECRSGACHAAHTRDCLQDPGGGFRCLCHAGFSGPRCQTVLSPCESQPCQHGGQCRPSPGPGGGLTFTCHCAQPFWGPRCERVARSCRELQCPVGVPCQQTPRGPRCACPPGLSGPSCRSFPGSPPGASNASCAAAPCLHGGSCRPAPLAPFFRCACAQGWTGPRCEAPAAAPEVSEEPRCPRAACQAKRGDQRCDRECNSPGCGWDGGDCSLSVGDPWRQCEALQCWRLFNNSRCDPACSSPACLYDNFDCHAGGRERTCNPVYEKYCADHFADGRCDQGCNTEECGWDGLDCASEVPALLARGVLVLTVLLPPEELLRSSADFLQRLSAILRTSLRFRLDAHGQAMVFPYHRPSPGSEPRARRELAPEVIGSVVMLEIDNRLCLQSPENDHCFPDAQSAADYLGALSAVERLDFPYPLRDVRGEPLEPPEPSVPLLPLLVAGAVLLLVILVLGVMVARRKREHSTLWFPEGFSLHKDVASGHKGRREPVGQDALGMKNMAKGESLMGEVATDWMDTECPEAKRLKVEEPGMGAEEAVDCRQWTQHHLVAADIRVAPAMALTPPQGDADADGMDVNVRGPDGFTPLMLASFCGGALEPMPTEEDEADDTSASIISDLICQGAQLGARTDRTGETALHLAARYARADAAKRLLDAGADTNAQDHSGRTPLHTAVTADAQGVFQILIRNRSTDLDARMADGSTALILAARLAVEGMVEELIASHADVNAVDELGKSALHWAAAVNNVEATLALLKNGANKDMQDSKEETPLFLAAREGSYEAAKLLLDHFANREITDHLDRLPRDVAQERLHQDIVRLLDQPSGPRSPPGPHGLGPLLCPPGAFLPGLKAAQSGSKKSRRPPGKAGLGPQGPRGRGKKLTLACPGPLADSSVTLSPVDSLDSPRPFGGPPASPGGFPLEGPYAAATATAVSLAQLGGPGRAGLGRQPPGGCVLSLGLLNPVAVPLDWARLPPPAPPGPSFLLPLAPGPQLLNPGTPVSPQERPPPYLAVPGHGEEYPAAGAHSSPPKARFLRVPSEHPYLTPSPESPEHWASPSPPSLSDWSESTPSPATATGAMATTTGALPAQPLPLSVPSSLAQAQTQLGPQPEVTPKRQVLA
# Torsin-1A-interacting protein 2 (Homo sapiens), sequence (Q8NFQ8 whole entry, looked up): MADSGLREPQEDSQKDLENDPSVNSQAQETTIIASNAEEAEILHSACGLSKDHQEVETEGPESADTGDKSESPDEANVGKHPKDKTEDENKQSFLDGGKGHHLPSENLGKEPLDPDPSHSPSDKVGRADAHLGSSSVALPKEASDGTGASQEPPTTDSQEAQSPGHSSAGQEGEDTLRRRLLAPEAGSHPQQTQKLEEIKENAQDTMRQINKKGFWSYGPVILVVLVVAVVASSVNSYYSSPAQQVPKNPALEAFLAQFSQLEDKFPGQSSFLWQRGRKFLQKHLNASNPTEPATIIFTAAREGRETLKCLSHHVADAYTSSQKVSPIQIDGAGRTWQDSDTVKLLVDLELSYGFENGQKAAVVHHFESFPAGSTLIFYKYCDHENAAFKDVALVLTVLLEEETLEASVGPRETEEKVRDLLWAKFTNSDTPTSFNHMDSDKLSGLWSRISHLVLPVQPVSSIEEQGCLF
SMILES,composite z-score [1],z-score [2],z-score [3],z-score [4],composite z-score [5],z-score [6],composite z-score [7],composite z-score [8],composite z-score [9],composite z-score [10]
O=C1O[C@@H](c2ccccc2)[C@@H](c2ccccc2)N2[C@@H](c3ccc(OCCO)cc3)[C@]3(C(=O)Nc4ccccc43)[C@@H](C(=O)Nc3nc4ccccc4s3)[C@H]12,1.53,1.46 (inactive),1.15 (inactive),2.44 (inactive),3.34,0.344 (inactive),0.321,1.3,1.11,0.224
O=C1O[C@H](c2ccccc2)[C@H](c2ccccc2)N2[C@H]1[C@@H](C(=O)N1CCN(c3ncccn3)CC1)[C@]1(C(=O)Nc3ccccc31)[C@H]2c1ccc(OCCO)cc1,1.56,2.72 (inactive),0.573 (inactive),4.75 (inactive),2.35,2.9 (inactive),-0.037,1.88,1.1,-0.0763
O=c1cccc(C=Cc2ccccc2)o1,-0.127,-0.411 (inactive),-1.06 (inactive),1.14 (inactive),-0.756,0.573 (inactive),-0.214,0.104,-1.13,-0.142
COc1c(C)cc(-c2cc3c(c(-c4ccc(Oc5ccccc5)cc4)n2)[Si](C(C)C)(C(C)C)OC3)cc1C,-0.871,1.09 (inactive),0.818 (inactive),2.03 (inactive),0.0255,-1.38 (inactive),-0.0528,0.104,-0.386,-0.0947
COCCOC(=O)N1C(=O)[C@@]2(c3cc(C#CCCO)ccc31)[C@H](c1ccccc1OCCO)N1[C@H](c3ccccc3)[C@H](c3ccccc3)OC(=O)[C@H]1[C@@H]2C(=O)N1CCN(c2ncccn2)CC1,1.54,1.24 (inactive),1.08 (inactive),3.94 (inactive),2.32,-0.27 (inactive),0.571,0.725,1.03,0.339
COC(=O)[C@@]1(Cc2ccccc2)[C@H]2c3cc(C(=O)N(C)C)n(Cc4cc(C)n(C)n4)c3C[C@H]2CN1C(=O)c1ccccc1,0.0423,-0.571 (inactive),-0.528 (inactive),-0.649 (inactive),3.96,-0.564 (inactive),0.0382,-0.127,0.809,0.238
CCOC(=O)C1=CCC(C(C)(C)C)N(S(=O)(=O)c2ccc(C)cc2)C1 (stereo not given),1.54,-0.792 (inactive),-1.75 (inactive),1.66 (inactive),3.3,-0.756 (inactive),0.0277,1.47,1.13,0.139
CN(C)CCCCNC(=O)[C@H]1C[C@H]2C(=O)N[C@@H](Cc3ccccc3)C(=O)N2[C@H]1c1ccc(O)cc1,1.54,-0.368 (inactive),0.523 (inactive),-1.4 (inactive),0.248,1.12 (inactive),0.0274,1.66,1.11,0.116
C=CCC(OC(C)=O)[C@@H]1[C@@H](N(Cc2ccc(-c3ccccc3)cc2)C(=O)Cc2ccc(F)cc2)c2cc(OCCCO)ccc2N1C(=O)c1ccc2ccccc2n1 (stereo not given in full),-0.0414,-0.583 (inactive),-0.0387 (inactive),-0.527 (inactive),0.208,1.47 (inactive),-0.057,-0.423,-0.0833,0.44
COCCOC(=O)N1C(=O)[C@@]2(c3cc(C#CCNC(N)=O)ccc31)[C@H](c1ccc(O)cc1)N1[C@H](c3ccccc3)[C@H](c3ccccc3)OC(=O)[C@H]1[C@@H]2C(=O)Nc1nc2ccccc2s1,0.902,-2.82 (inactive),-1.55 (inactive),-1.12 (inactive),1.01,3.57 (inactive),0.218,1.23,1.04,0.13
C=C[C@@H](COC(C)=O)N(Cc1ccccc1[N+](=O)[O-])S(=O)(=O)c1ccc(Br)cc1,0.61,-3.84 (inactive),-2.76 (inactive),-0.748 (inactive),1.43,1.91 (inactive),-0.297,1.1,0.945,0.212
COc1cc2c(cc1O)C(C)N(Cc1cccc(OC(F)(F)F)c1)CC2 (stereo not given),1.42,-0.167 (inactive),-2.4 (inactive),-1.09 (inactive),3.02,-1.26 (inactive),-0.0719,0.205,0.76,-0.0697
O=C1O[C@@H](c2ccccc2)[C@@H](c2ccccc2)N2[C@@H](c3ccc(OCCO)cc3)[C@]3(C(=O)Nc4ccc(C#CC5=CCCCC5)cc43)[C@@H](C(=O)O)[C@H]12,1.5,1.73 (inactive),1.22 (inactive),-0.188 (inactive),1.96,0.112 (inactive),0.0919,0.107,0.793,0.0061

# From PubChem BioAssay
